According to paper PMC7862700, “An all-to-all approach to the identification of sequence-specific readers for epigenetic DNA modifications on cytosine”:

Columns and labels:
Experiment in all cases: DAPPL (digital affinity profiling via proximity ligation, sequencing); 10 mM Tris-HCl pH 7.5, 50 mM NaCl, 1 mM DTT, 4% glycerol, room temperature, 30 min; GST-TFs on glutathione beads, 16-mer random dsDNA library, 0.1% formaldehyde crosslink after washing; high values mean tight binding
Details in all cases: protein: recombinant; tags: N-terminal GST; dsDNA, one strand shown
ETV1 = ETV1 (Homo sapiens, UniProt P50549 1-477)
Sequence of ETV1 (P50549 whole entry, the tested form may be a part): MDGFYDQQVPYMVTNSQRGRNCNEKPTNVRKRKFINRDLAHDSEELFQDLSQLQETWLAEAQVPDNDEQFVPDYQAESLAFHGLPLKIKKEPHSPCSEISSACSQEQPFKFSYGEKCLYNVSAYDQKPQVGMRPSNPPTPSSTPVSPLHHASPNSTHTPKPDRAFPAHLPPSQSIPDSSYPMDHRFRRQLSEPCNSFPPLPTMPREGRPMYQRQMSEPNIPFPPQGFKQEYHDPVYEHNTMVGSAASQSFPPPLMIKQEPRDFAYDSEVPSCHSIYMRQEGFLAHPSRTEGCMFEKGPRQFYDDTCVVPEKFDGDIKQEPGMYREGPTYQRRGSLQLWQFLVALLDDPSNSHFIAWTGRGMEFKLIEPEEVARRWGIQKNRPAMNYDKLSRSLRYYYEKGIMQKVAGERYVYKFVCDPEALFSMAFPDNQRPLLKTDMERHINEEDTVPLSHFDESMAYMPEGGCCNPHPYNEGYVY
How it was run: (§1)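 Sequencing on an Illumina NextSeq500 followed washing, crosslinking with 0.1% formaldehyde, proximity ligation (BsaI/T4 ligase, 1 h, 37 °C) and PCR amplification of pools that had been incubated for 30 min at room temperature with 200 nmole of a random double-stranded 16-mer DNA library in Tris/NaCl/DTT/glycerol buffer. Each pool held DNA-barcoded human transcription factors, expressed in yeast as GST fusions and captured on glutathione beads, plus a tag-only sample. Binding signal is a hexamer's read frequency for a factor divided by its frequency in the tag-only sample.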

ERF = biological target: T1, ERF (Homo sapiens, UniProt P50548 1-548)
T1 sequence: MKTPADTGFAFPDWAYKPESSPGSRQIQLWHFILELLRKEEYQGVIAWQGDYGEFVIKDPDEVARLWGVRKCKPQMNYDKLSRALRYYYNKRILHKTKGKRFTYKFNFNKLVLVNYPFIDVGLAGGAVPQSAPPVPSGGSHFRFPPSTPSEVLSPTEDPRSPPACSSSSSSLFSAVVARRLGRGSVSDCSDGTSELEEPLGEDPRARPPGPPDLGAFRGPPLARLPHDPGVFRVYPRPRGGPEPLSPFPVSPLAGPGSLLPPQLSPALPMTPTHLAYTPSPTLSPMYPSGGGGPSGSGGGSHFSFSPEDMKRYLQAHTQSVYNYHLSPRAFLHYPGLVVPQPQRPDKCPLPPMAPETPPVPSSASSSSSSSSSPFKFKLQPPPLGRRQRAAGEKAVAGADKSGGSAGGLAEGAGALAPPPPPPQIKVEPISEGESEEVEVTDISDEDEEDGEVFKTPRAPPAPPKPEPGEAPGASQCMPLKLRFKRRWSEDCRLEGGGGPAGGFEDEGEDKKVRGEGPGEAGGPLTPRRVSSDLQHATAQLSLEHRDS
How it was run: as §1

ETV3L = biological target: T2, ETV3L (Homo sapiens, UniProt Q6ZN32 1-361)
T2 sequence: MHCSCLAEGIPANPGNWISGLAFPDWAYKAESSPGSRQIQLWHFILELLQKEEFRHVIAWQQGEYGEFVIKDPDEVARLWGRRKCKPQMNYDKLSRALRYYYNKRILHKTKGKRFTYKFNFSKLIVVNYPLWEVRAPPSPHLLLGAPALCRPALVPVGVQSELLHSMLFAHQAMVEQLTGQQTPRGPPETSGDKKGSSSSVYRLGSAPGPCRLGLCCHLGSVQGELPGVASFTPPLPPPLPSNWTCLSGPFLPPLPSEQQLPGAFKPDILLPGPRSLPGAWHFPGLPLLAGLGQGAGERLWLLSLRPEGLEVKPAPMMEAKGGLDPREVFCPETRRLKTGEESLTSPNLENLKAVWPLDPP
How it was run: as §1

ETS2 = biological target: T3, ETS2 (Homo sapiens, UniProt P15036 1-469)
T3 sequence: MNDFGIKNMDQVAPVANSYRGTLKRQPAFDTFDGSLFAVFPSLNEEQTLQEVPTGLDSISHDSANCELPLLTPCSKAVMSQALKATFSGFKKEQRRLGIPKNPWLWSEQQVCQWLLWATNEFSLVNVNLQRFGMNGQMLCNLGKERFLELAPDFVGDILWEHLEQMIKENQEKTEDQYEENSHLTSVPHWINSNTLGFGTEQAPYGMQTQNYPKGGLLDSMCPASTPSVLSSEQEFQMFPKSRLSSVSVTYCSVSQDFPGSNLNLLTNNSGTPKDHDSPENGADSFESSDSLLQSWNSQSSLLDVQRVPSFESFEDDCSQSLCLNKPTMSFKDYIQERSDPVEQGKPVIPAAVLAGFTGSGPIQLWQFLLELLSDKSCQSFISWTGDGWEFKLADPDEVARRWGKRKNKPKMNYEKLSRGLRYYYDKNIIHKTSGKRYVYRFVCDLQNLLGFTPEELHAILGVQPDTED
How it was run: as §1

SPDEF = biological target: T4, SPDEF (Homo sapiens, UniProt O95238 1-335)
T4 sequence: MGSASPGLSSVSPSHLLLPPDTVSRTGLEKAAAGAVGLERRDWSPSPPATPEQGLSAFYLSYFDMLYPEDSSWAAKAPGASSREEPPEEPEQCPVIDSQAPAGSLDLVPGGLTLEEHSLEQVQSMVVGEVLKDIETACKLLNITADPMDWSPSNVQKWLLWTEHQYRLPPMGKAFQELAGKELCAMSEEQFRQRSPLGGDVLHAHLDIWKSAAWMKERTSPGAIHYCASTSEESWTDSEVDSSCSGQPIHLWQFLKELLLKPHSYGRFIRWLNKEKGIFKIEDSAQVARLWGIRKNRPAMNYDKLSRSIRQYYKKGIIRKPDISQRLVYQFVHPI
How it was run: as §1

ETV7 = biological target: T5, ETV7 (Homo sapiens, UniProt Q9Y603 1-341)
T5 sequence: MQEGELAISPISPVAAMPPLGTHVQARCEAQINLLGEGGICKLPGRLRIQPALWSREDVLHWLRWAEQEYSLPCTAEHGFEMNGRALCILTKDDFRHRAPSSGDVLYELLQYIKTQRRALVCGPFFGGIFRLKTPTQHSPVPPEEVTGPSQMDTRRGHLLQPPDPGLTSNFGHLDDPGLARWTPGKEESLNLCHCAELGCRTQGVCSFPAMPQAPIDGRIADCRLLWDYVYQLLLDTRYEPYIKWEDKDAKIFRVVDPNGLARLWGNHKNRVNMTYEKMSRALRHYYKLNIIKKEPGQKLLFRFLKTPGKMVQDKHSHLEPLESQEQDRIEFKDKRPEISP
How it was run: as §1

ELF5 = biological target: T6, ELF5 (Homo sapiens, UniProt Q9UKW6-2 1-255)
T6 sequence: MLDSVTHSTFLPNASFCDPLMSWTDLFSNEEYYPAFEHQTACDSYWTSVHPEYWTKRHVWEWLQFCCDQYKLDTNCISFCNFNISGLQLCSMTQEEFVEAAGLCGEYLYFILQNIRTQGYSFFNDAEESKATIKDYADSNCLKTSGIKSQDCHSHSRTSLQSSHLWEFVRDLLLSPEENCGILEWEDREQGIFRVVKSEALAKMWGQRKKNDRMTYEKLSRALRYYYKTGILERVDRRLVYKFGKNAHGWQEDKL
How it was run: as §1

ETV3 = biological target: T7, ETV3 (Homo sapiens, UniProt P41162-2 1-143)
T7 sequence: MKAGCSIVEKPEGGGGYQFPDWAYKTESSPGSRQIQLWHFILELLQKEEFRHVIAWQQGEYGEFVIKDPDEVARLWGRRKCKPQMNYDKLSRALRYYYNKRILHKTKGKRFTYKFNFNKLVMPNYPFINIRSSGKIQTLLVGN
How it was run: as §1

ETV6 = ETV6 (Homo sapiens, UniProt P41212 1-452)
Sequence of ETV6 (P41212 whole entry): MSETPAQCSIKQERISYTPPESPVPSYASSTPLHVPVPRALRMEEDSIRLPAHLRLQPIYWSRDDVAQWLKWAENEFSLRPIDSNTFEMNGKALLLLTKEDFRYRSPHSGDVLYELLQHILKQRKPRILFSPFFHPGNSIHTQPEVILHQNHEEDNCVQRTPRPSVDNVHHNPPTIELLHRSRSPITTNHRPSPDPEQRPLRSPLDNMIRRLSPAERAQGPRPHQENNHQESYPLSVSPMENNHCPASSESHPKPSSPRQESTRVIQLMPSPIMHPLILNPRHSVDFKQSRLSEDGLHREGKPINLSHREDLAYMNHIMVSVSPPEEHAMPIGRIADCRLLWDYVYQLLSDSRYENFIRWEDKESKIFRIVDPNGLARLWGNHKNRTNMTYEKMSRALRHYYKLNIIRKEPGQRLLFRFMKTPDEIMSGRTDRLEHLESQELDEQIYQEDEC
How it was run: as §1

## TTTCTG
ETV1
  binding signal: 1.3 fold enrichment (6-mer frequency, TF over GST control)
ERF
  binding signal: 1.44 fold enrichment (6-mer frequency, TF over GST control)
ETV3L
  binding signal: 1.29 fold enrichment (6-mer frequency, TF over GST control)
ETS2
  binding signal: 1.37 fold enrichment (6-mer frequency, TF over GST control)
SPDEF
  binding signal: 1.46 fold enrichment (6-mer frequency, TF over GST control)
ETV7
  binding signal: 1.39 fold enrichment (6-mer frequency, TF over GST control)
ELF5
  binding signal: 1.42 fold enrichment (6-mer frequency, TF over GST control)
ETV3
  binding signal: 1.3 fold enrichment (6-mer frequency, TF over GST control)
ETV6
  binding signal: 1.46 fold enrichment (6-mer frequency, TF over GST control)
